TSG101-PTAP inh: blocks PTAP/TSG101 interaction to inhibit HIV-1 budding. Q99816. Fluorescence polarization, FITC-PTAP peptide / Tsg101 binding. Potency, µM (top dose mostly 115 µM), without a hit: at the highest dose activity change, negative = inhibition, usual class: inhibitors. 340,000 tested, under 10 active. AID 493005; active = well fitted inhibition curve with a large enough effect in the main read-out, with a control signal flat, not every such curve was filed as active; inconclusive = small, poorly fitted or top-dose-only effect, or effect the other way, or a change in a side signal; inactive = no such curve, though single readings can be large or run the other way; note: % of control where 0% means no effect
Target sequence (Q99816 whole entry, looked up): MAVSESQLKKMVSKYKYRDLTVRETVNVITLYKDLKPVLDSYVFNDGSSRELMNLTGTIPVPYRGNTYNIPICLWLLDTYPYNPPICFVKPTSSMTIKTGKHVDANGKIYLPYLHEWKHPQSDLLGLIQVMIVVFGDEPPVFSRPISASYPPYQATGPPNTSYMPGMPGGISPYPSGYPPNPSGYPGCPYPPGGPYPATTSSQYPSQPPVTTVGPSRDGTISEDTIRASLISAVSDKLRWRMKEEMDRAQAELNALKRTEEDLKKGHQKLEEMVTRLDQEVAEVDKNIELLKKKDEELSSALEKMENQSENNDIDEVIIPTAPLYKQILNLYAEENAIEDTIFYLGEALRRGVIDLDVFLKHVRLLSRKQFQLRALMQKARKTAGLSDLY
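Fluorescence anisotropy tracks displacement of a FITC-tagged PTAP peptide (50 nM) from the Tsg101 binding domain (10 uM), following a 20 min room-temperature incubation at pH 7.5.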
aSyn rescue: rescues yeast growth from alpha-synuclein toxicity; Yeast expressing alpha-synuclein, growth rescue, BacTiter-Glo, 24 h; Potency, µM (highest dose often 46.1 µM), without a hit: top-dose growth rescue (activation), actives largely listed as activators; 0.14% of 370,000 active; AID 652106; note: % of control where 0% means no effect; nearly all actives have a fitted effect of over 65% in size
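Rescue of yeast growth: cells expressing toxic alpha-synuclein, induced in galactose at OD600 0.02, incubated with compound 24 h at 30 C. ATP luminescence quantified growth; inhibitors of toxicity appear as activators.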
TDP43 rescue: inhibitors of TDP-43 toxicity in yeast; TDP-43 expressing yeast growth rescue, BacTiter-Glo, 24 h; Potency, µM (highest dose often 46.1 µM), without a hit: at the highest dose growth rescue (activation), actives largely listed as activators; 1.8% of 410,000 active; AID 652104; note: % of control where 0% means no effect; nearly all actives have a fitted effect of over 50% in size
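Yeast expressing TDP-43 (pregrown in raffinose, seeded at OD600=0.02 in galactose medium) exposed to compounds 24 hr at 30 deg C. Growth read by BacTiter-Glo luminescence; rescue of toxicity appears as increased signal.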
Abeta yeast res: restores growth of yeast expressing A-beta42 peptide; yeast expressing A-beta42, growth rescue, OD600, 48 h; response scale: 0% DMSO, 100% iron-clioquinol control; Potency, µM (series often up to 46.1 µM), actives largely listed as activators; 0.063% of 410,000 active; note: nearly all actives have a fitted effect of over 55% in size
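Yeast A-beta toxicity model in growth medium with pinned compounds, 48 h at 30 C; growth read as absorbance at 600 nm. Normalized to FeCl3/clioquinol equimolar mix (positive) and DMSO (negative).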
FUS suppressor: suppressors of FUS proteinopathy in yeast; S. cerevisiae FUS-expressing, growth rescue, OD600, 24 h; 0.24% of 390,000 active; Potency, µM (titrated, usually from 76.6 µM), most hits filed as activators;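 note: plate controls were DMSO vehicle for no effect and reference control for full effect; nearly all actives have a fitted effect of over 55% in size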
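S. cerevisiae expressing FUS from galactose induction served as the toxicity model. Growth after 24hr at 30C, read as absorbance at 600 nm, indicates suppression of toxicity; compounds dosed at several concentrations.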
Numbers without * were called inactive; i = inactive; ? = inconclusive; / = no result shown; ! = not active in a repeat; [ ] = remark or other dose. A selection: hits, their analogues and other compounds. The true share with any hit is near 2.1%. Unless noted, calls come from the whole dose curve; as a rule, active = well fitted curve in the direction sought with a large enough effect; inconclusive = small, poorly fitted or top-dose-only effect, or another doubt; inactive = no such curve, though single readings can be large; an effect the other way counts as inactive or inconclusive. Potency is the fitted concentration of half-maximal effect.

SMILES	TSG101-PTAP inh	aSyn rescue	TDP43 rescue	Abeta yeast res	FUS suppressor
Clc1ccc(Nc2c3c(nc4ncnn24)CCC3)cc1	-0.1%	0.6%	17.8µM*	i	i
O=[N+]([O-])c1ccc(CSc2nnc(-c3cccc(Cl)c3)n2Cc2ccco2)cc1	/	/	/	/	i
COc1ccc(-c2noc(=O)n2Cc2ccccc2Cl)cc1	1.1%	4.4%	20µM*	i	i
COc1ccc(C2=CC(=O)C[C@H](c3ccc(F)cc3)C2)c(OC)c1	-3.5%	5.7%	22.4µM*	i	?
Cc1ccc2oc(-c3cc(NC(=O)c4ccco4)ccc3Cl)nc2c1	/	/	9.1%	i	i
CCn1cc(/C=C(\NC(=O)c2cc(OC)c(OC)c(OC)c2)C(=O)NCCCn2ccnc2)c2ccccc21	/	-2.0%	-5.8%	i	i
CN(C)c1ccc(N=Cc2ccnc3ccccc23)cc1	/	-4.4%	/	/	/
CSc1ccc(CN2CCC(C)(Oc3ccc(F)cc3)C2)cc1 (configuration not stated)	/	2.4%	-8.3%	i	i
S=C(NCc1ccco1)N/N=C/c1ccc(Cl)cc1	0.1%	2.5%	22.4µM*	i	/
CN1CCc2nc3sc(C(=O)Nc4cccc(C#N)c4)c(N)c3cc2C1	/	/	17.8µM*	i	?
Cc1ccccc1NC(=S)NC(=O)/C=C/c1ccco1	-5.8%	-10.6%	10µM*	i	8.91µM*
Clc1ccccc1/C=N/NC1=Nc2cccc3cccc1c23	-11.7%	-2.3%	26.6%	i	/
CC(=O)Nc1ccc(NC(=O)COC(=O)c2cc([N+](=O)[O-])ccc2N2CCOCC2)cc1	-1.8%	-0.7%	0.0%	i	/
COC(=O)c1cc(S(=O)(=O)N2CCN(c3cccc(C)c3)C(C)C2)c[nH]1 (configuration not stated)	-1.4%	6.6%	-1.6%	i	i
CCNC(=O)c1cccc(NC(=O)c2cc(C3CC3)nc3c2cnn3C(C)C)c1	-7.4%	0.4%	4.9%	i	i
Cn1c(-c2nonc2N)nc2ccccc21	-7.0%	15.4%	?	i	i
COc1ccc(C(=O)N(Cc2ccccc2)Cc2ccc(OC)c(COc3ccc(NC(C)=O)cc3)c2)cc1	/	4.8%	/	/	/
CCc1nnc(NC(=O)[C@@H](NC(=O)c2ccc(C(C)(C)C)cc2)C(C)C)s1	-1.5%	11.3%	-16.6%	i	28.2µM*
COc1ccc(-n2c(C)cc(C(=O)CCl)c2C)cc1	-3.4%	11.3%	3.16µM*	i	i
COc1ccc(-c2nc(C)c(CCNC(=O)c3ccco3)s2)cc1	/	-9.5%	15.8µM*	i	i
O=C(Cn1cc(S(=O)(=O)Cc2cccc(Cl)c2)c2ccccc21)NCCc1ccccc1	/	/	1.1%	i	i
CCCSc1nc(N2CCOCC2)c2c(c1C#N)CCCC2	-2.5%	1.7%	?	i	i
CCN1C(=O)CSC1=Nc1ccc(OC)cc1	1.5%	6.9%	17.4%	i	i
COc1ccc(-c2csc(C(O)c3ccc(F)c(F)c3)n2)cn1 (configuration not stated)	/	?	22.4µM*	?	i
CC(=O)c1ccc(NC(=O)N2CCN(c3cccc(Cl)c3)CC2)cc1	0.8%	2.5%	12.6µM*	i	i
SMILES	TSG101-PTAP inh	aSyn rescue	TDP43 rescue	Abeta yeast res	FUS suppressor
CCOC(=O)c1nnc(-c2ccccc2)nc1NCc1ccc(Cl)cc1	-1.5%	2.2%	12.6µM*	i	i
S=C(Nc1cccc2ccccc12)NC1CCCCC1	0.8%	21.1%	3.8%	12.6µM*	i
O=C(C1COc2ccccc2O1)N1CCN(c2ccccc2)CC1 (configuration not stated)	-2.7%	0.7%	25.1µM*	?	i
COc1cccc(CNC(=O)C2CCCN(S(=O)(=O)c3cn(C)cn3)C2)c1 (configuration not stated)	/	/	16.0%	i	i
C(=C\c1ccnc2ccccc12)/c1ccc2c(c1)OCO2	/	-4.4%	/	/	/
O=C(CN1C(=O)CCSc2ccccc21)Nc1ccc(C(F)(F)F)cc1	/	3.2%	26.9%	i	i
Cc1ccc(-c2ccc(/C=N/O)o2)cc1[N+](=O)[O-]	-0.2%	-18.9%	12.6µM*	i	i
O=C(/C=C/c1cccc(Cl)c1)NCc1cccs1	-0.7%	0.5%	17.8µM*	i	i
COC(=O)c1c(NC(=O)C2Cc3ccccc3C(=O)O2)sc2c1CCCC2 (configuration not stated)	0.3%	-3.2%	23.7%	i	i
N#Cc1ccc(-c2ccc(OCC(=O)NCCCN3CCCC3=O)cc2)cc1	0.6%	-11.8%	12.6µM*	i	i
COc1ccc(CNC(=O)c2cccc(-n3cnc4cccnc43)c2C)cc1	/	/	10.6%	i	i
Cc1ccc(OCC(=O)NNC(=S)NC(=O)C2CCCCC2)c(C)c1	-2.6%	?	12.6µM*	i	i
CC(C)(C)c1ccc(OCCC(=O)OCC(=O)NC2CCCCC2)cc1	0.8%	7.3%	35.5µM*	i	i
O=C1C2C(C(=O)N1/N=C/c1ccc([N+](=O)[O-])o1)C1C=CC2C12CC2 (configuration not stated)	-5.0%	26.0%	17.8µM*	i	/
C=CCc1ccccc1OCC(O)CNC1CCCC1 (configuration not stated)	-5.4%	16.2%	8.7%	i	i
O=C(NCC1CCCCC1)c1csc([C@@H]2C[C@H](O)[C@@H](CO)O2)n1	/	0.1%	6.6%	i	i
COc1ccc(NC(=O)C2Cc3c(-c4cccc(F)c4)ccnc3O2)cc1 (configuration not stated)	/	?	22.4µM*	i	i
COc1nccnc1NS(=O)(=O)c1ccc(NC(=O)c2ccc(F)cc2)cc1	1.9%	4.0%	0.2%	i	i
O=C(c1ccco1)N1CCN(C(=O)c2ccc(-c3ccc(Cl)cc3)o2)CC1	-2.0%	-0.9%	22.4µM*	i	i
O=C(Oc1c(Cl)cc(Cl)c2cccnc12)c1ccco1	-7.4%	3.55µM*	?	i	/
Cc1ccc(-c2nn(C)c(=O)c3ccccc23)cc1S(=O)(=O)NCCCN(C)C	/	/	11.7%	i	i
CCCC(=O)NC(c1ccc(Cl)cc1Cl)c1ccc2cccnc2c1O (configuration not stated)	-3.0%	?	/	?	i
CCn1c(C(=O)Nc2cc(C)cc(C)c2)cc2sc(Cl)cc21	/	/	16.0%	i	i
COc1ccc(C(=O)C[n+]2cccc3cc(Cl)ccc32)cc1	/	0.8%	/	/	/
O=c1ccc(-c2ccccc2)nn1Cc1ccc(F)cc1Cl	-0.2%	19.8%	31.6µM*!	i	i
CCOC(=O)c1c(NC(C)=O)c2c3c(sc2n1Cc1nc(-c2ccccc2C)oc1C)CCCC3	/	/	-1.6%	i	i
CCOc1ccc(N(c2nc(-c3ccc(OC)c(OC)c3)no2)c2nc(-c3ccc(OC)c(OC)c3)no2)cc1	/	/	?	i	i

Screening results from PubChem.
